Pf Dd2 inh: Plasmodium falciparum Dd2 growth inhibition. P. falciparum Dd2 growth, SYBR Green, 72 h. Potency, µM (doses to about 28.9 µM), without a hit: at the top dose activity, negative = inhibition, usual class: inhibitors. 120,000 tested, 4.3% active; active = well fitted inhibition curve with a large enough effect;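 also: plate controls were DMSO vehicle for no effect and reference drug for full effect; nearly all actives have a fitted effect of over 65% in size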
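Readout: SYBR Green fluorescence, 485 nm excitation, 535 nm emission, after ~16 h lysis at 37C. Before that, Dd2-infected red cells (2.5% hematocrit) grew 72 h with compound, 29 uM top final concentration.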
* marks the source's active call; other numbers are inactive results; i = inactive; [ ] = remark or other dose. Shown is part of a subset that was picked to be rich in hits. Potency is read from the fitted curve at half-maximal effect.

SMILES	Pf Dd2 inh
CCOCCOC1CCN(S(=O)(=O)c2cccc(OC)c2)CC1	i
O=C(NC1CC1)[C@@H]1CN(Cc2cccnc2)C[C@H]1CO	12.5%
COc1ccccc1CNC(=O)c1ccc2c(c1)CCN2S(=O)(=O)c1ccccc1	-15.7%
Cc1cc(Cn2cc3c4c(cccc42)[C@H](CC(C)C)N[C@H](C(=O)NCc2ccc(C)o2)C3)no1	12.6µM*
Cc1ccc(-c2cccc(C(=O)N3CCCC(O)(CN4CCCC4)C3)c2)o1 (stereo not drawn)	11.2µM*
CCN(CC)C(=O)[C@@H]1CCC[C@@H](NCc2nccn2C)CN(C)C(=O)C1	8.5%[44.1 µM]
Cc1ccc(-c2cnc([C@@H]3COCCN3CC3CC3)[nH]2)cc1	i
CC1(C)[C@H](Cc2cc(CN3CCN(c4ccccc4)CC3)on2)C[C@@H]1NCC1CC1	i
COc1ccc(-c2cc(N3CCC(NC(=O)c4ccc(C)cc4)C3)n[nH]2)cc1 (stereo not drawn)	11.2µM*
Cc1ccc(CNC(=O)CCCN2C(=O)CCn3nc(-c4cccn4C)cc32)cc1	5.01µM*
O=C(O)c1ccc(-c2nnc3ccc(NC(=O)C4CCC4)cn23)cc1	-11.1%
Cc1noc(C)c1-c1cc2cc(CNC3CC3)oc2c(NC2CCN(C)CC2)n1	-13.7%[44.1 µM]
Cc1sc2cc(C(=O)NC3CC3)[nH]c2c1CN1CCCCC1	-7.0%
CCN(CC)C(=O)[C@@H]1C[C@@H](NC(=O)c2ccn(CC)c(=O)c2)CN1C(C)=O	13.3%
O=C(NCCC1=CCCN(CCCn2cccc2)C1)c1ccco1	i
CCOC(=O)c1c(NC(=O)c2ccc(S(=O)(=O)N(C)C)cc2)sc2c1CCN(C)C2	i
Cc1nc2cccnc2n1CC1CCCN(S(=O)(=O)c2cccc(Br)c2)C1 (stereo not drawn)	6.31µM*
O=C1c2[nH]nc(-c3ccccc3O)c2C(c2cccc(Br)c2)N1Cc1ccncc1 (stereo not drawn)	-4.4%
CCOC(=O)C1(Cc2ccccc2F)CCCN(C(=O)C(=O)c2ccco2)C1 (stereo not drawn)	-2.3%
COCCN(C)C(=O)c1cn(C2CNC2)nn1	11.4%
COc1cc2nc(SCC(=O)Nc3ccc(F)cc3)n3nc(CCn4c(C)nc5ccccc54)nc3c2cc1OC	i
O=C(Nc1ccc(F)cc1)c1cc2cccnn2n1	i
CCCOc1ccc(C(=O)Nc2sc3c(c2C(=O)OCC)CCCCC3)cc1	i
Cc1noc(C)c1S(=O)(=O)N1CCC(N(CCC(C)C)C2CCOCC2)CC1	12.6µM*
CCN1c2cc(C(=O)NCc3ccccc3Br)ccc2C(=O)N2CCCCC21 (stereo not drawn)	i
SMILES	Pf Dd2 inh
CCNC(=O)NCC1c2cc(OC)c(OC)cc2CCN1C(=O)Nc1ccccc1OC (stereo not drawn)	i
CCc1nc2nccc(-c3ccc(Br)s3)n2n1	-11.8%
Cc1noc([C@@H]2CN(Cc3cccc(F)c3F)C[C@H]2CO)n1	16.0%
O=C(Nc1ncc(-c2cccc(F)c2)c2c1OCC2)c1ccncc1	i
CCCS(=O)(=O)N1CCCN(Cc2ccncc2)C(c2ccccc2)CC(=O)NCC1 (stereo not drawn)	14.1µM*
O=C(c1cc(-c2cccnc2)nc2ccccc12)N1CCCC2(CCOC2)C1 (stereo not drawn)	-6.4%
CN1C(=O)c2cccn2CC1C(=O)NCc1ccco1 (stereo not drawn)	-5.3%
COC(=O)[C@@H]1Cc2c([nH]c3ccccc23)[C@H]2C[C@@H](NCc3cccnc3)C[C@@H](c3ccccc3)N21	-22.9%
CC(C)N1C(=O)C2(CCCC2)C1C(=O)NCCCN1CCN(c2ccccc2)CC1 (stereo not drawn)	-11.8%
COCC(=O)NC1CCC12CCN(C(=O)C1(c3ccccc3)CC1)CC2 (stereo not drawn)	-7.3%
c1nnc(CC2CCCNC2)n1CC1CC1 (stereo not drawn)	22.6%
O=C(c1ccc2cc[nH]c2c1)N1CCC(N2C(=O)C3(CCCCC3)C2c2ccncc2)CC1 (stereo not drawn)	7.08µM*
CCOCCCNc1nc2c(S(=O)(=O)c3ccc(CC)cc3)nnn2c2ccc(Cl)cc12	-9.3%
COCC(=O)N[C@H]1CO[C@H]2[C@@H]1OC[C@@H]2Nc1nccc(-c2cccc(F)c2)n1	i
CC(C)CN1C[C@@H]2OCC(=O)N(CC(N)=O)[C@@H]2C1	-3.7%[44.1 µM]
O=C(Cn1cccc1-c1nc(-c2ccc(F)cc2)no1)NC1CCCCC1	i
CCC(=O)N1CCc2oc(C)c(C(=O)N(C)C)c2C1	i
